HP1b binding inh: HP1-beta chromodomain-methylated histone interaction inhibition; P83916; AlphaScreen HP1-beta / biotin-H3K9me3 peptide binding; Potency, µM (series often up to 114 µM), without a hit: top-dose activity change, negative = inhibition, most hits filed as inhibitors; hit rate 0.56% among 390,000; AID 540317; also: potency is read from the fitted curve at half-maximal effect; nearly all actives have a fitted effect of over 70% in size
Target sequence (P83916 whole entry, looked up): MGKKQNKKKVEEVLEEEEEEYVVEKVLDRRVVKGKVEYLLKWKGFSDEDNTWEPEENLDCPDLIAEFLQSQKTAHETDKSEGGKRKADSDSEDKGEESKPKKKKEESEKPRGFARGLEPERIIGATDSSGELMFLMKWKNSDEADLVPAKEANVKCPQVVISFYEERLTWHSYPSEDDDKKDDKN
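AlphaScreen: HP1-beta (50 nM) preformed 30 min with biotin-H3(1-18)K9me3 peptide (50 nM) in PBS pH 7.4, 0.01% Tween-20. Compound added for 30 min at RT, then streptavidin donor/nickel chelate acceptor beads (10 ug/mL) for 30 min.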
JMJD2A Tudor inh: blocks the human JMJD2A Tudor domain; hit rate 4.4% among 390,000; AlphaScreen JMJD2A-Tudor / H3K4me3 peptide binding; Potency, µM (doses to about 114 µM), without a hit: at the highest dose activity change, negative = inhibition, hits mostly inhibitors; O75164; also: potency is read from the fitted curve at half-maximal effect; % is scaled to controls: 0 for no effect and ±100 for the full control effect; nearly all actives have a fitted effect of over 50% in size
PI5P4Ka inh: blocks human PI5P4K alpha kinase activity | hit rate 1.2% among 330,000 | PI5P4Kalpha enzyme, ADP-Glo luminescence, 60 min; active compounds read low | max response, % | P48426 | AID 652105; active = max response of -50% or lower; inconclusive = between -30% and -50%; inactive = -30% or higher; also: value at the top dose of about 77 µM; % is scaled to controls: 0 for no effect and ±100 for the full control effect
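ADP-Glo luminescence end-point read after a 60 min room-temperature kinase reaction of PI5P4Kalpha plus substrate, initiated with ATP at 5 microM final. Buffer: 0.038 M HEPES pH 7.4, EGTA, 0.1% CHAPS, 5% DMSO.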
PLK1 PBD block: blocks phosphopeptide binding to human PLK1 polo-box domain. P53350. Plk1 PBD binding of FITC phosphopeptide, fluorescence polarization. Potency, µM, for the others: max response, negative = inhibition, most hits filed as inhibitors. hit rate 2.8% among 360,000; also: potency is read from the fitted curve at half-maximal effect; series mostly up to about 57 µM; % is scaled to controls: 0 for no effect and ±100 for the full control effect; nearly all actives have a fitted effect of over 65% in size
BAZ2B inh: inhibitors of human BAZ2B bromodomain. AlphaScreen BAZ2B-H3K14Ac peptide displacement. Potency, µM (series often up to 114 µM), inactives show at the top dose activity change, negative = inhibition, actives largely listed as inhibitors. hit rate 4.4% among 360,000; also: potency is read from the fitted curve at half-maximal effect; % is scaled to controls: 0 for no effect and ±100 for the full control effect; nearly all actives have a fitted effect of over 60% in size
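AlphaScreen displacement of biotin-H3(5-23)K14Ac peptide (50 nM final) from BAZ2B (50 nM final) in PBS pH 7.4, 0.01% Tween-20; complex preformed 30 min RT, then compounds (top 110 uM) 30 min RT, beads 20 min dark.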
G9a inh: G9a (human) methyltransferase inhibition. hit rate 8.8% among 350,000. G9a H3K9 monomethylation, AlphaScreen, 2 h. AID 504332. Potency, µM (doses to about 102 µM), for the others: at the top dose activity, negative = inhibition, usual class: inhibitors; also: potency is read from the fitted curve at half-maximal effect; % is scaled to controls: 0 for no effect and ±100 for the full control effect; nearly all actives have a fitted effect of over 75% in size
Target sequence (Q96KQ7 913-1193 limits assumed): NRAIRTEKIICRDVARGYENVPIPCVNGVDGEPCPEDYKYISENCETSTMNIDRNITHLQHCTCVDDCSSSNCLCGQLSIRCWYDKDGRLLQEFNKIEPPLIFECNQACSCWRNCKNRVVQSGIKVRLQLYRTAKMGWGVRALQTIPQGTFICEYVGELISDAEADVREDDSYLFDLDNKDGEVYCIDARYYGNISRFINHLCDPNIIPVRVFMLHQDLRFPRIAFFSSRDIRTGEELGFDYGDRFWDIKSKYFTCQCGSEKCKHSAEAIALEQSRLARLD
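Readings reflect AlphaScreen signal from monomethyl-H3K9 antibody detection. HMT at 20 nM; substrate b-H3K9 500 nM; cofactor SAM 20 uM; 2 h RT reaction; compounds tested as titrations in qHTS with 15 min preincubation.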
Numbers without * were called inactive; ? = inconclusive; nt = no result given; [ ] = dose if it differs, or a comment. Sampled rows, rich in hits. Any-hit rate of the full collection: about 12%. Unless noted, calls follow the shape of the dose curve; as a rule, active = well fitted curve in the direction sought with a large enough effect; inconclusive = small, poorly fitted or top-dose-only effect, or another doubt; inactive = no such curve, though single readings can be large; an effect the other way counts as inactive or inconclusive.

SMILES | HP1b binding inh | JMJD2A Tudor inh | PI5P4Ka inh | PLK1 PBD block | BAZ2B inh | G9a inh
S=c1[nH]nc(Cc2ccccc2)n1-c1ccccc1 | 23% | 4µM* | -10 | -10% | 3% | 8.9µM*
O=c1[nH]c2ccc(S(=O)(=O)N3CCCCC3)cc2o1 | 17% | ? | nt | -2% | -2% | ?
Cc1ccc(CCC(=O)Nc2ccc(S(N)(=O)=O)cc2)o1 | 13% | -10% | -19 | -18% | 15% | 2.2µM*
CCN(CC)S(=O)(=O)c1ccc2c(c1)nc(CCC(=O)O)n2C | 15% | -15%[11.4 µM] | -8 | ? | -19% | 25µM*
COc1ccc(NC(=O)c2cc(C3CC3)on2)c(OC)c1 | 60% | 1% | -1 | -9% | 7% | 45µM*
COc1ccccc1N1CCN(CCCCN2C(=O)C3CCCCN3C2=O)CC1 (centres undefined) | -4% | ? | -26 | 8.4µM* | 5% | 22%[0.501 µM]
N#CC1=C(O)C(c2ccccc2)n2c1nc(=O)c1ccccc12 (centres undefined) | 30% | -20% | ? | -5% | ? | 25µM*
O=C(CCOc1ccccc1)Nc1ccccc1F | 45% | 14% | -1 | -9% | 2% | -1%
COc1ccccc1N1CCN(C(=O)/C=C/c2ccco2)CC1 | 22% | -28% | -18 | -6% | -21% | ?
Cc1[nH]n(-c2cccc([N+](=O)[O-])c2)c(=O)c1-c1ccccc1 | 8% | -25% | -3 | -7% | ? | -51%
Cc1cc(N2CCOCC2)ccc1/C=C1\NC(=O)N(Cc2ccccc2)C1=O | 36% | -7% | 2 | -6% | -29% | 50µM*
COc1ccc(C2C=C(c3ccccc3)Nc3nc(NC(=O)c4ccc(C)cc4)nn32)cc1 (centres undefined) | 2% | -22% | nt | nt | -5% | -9%[59 µM]
COc1cccc(CNC(=O)CSC2=Nc3ccccc3C3=NC(C)C(=O)N23)c1OC (centres undefined) | 67% | -8% | nt | nt | 2% | 42%[59 µM]
CCc1ccccc1NC(=O)Nc1cc(C(=O)NCc2ccc(C(C)C)cc2)ccc1N1CCCC1 | 54% | -5% | nt | nt | 7% | 0%[59 µM]
COC(=O)C1Cc2c([nH]c3ccccc23)C2(CCN(Cc3ccccc3)CC2)N1 (centres undefined) | -15% | ? | 6 | -8% | ? | 45µM*
CCCCn1c(N)c(N(CC)C(=O)c2ccc([N+](=O)[O-])c(C)c2)c(=O)[nH]c1=O | 30% | 0% | 2 | -6% | 6% | -4%
COc1ccc(C(=O)NCCn2cc(SCC(=O)NCc3ccco3)c3ccccc32)cc1 | -24% | ? | ? | 3µM* | -31% | -11%[2.33 µM]
Cc1ccc2c(c1)N(CC(=O)NCCc1ccccc1)C(=O)c1cccnc1O2 | 35% | -22% | -1 | -3% | -27% | 17%
O=C1c2ccccc2-c2nnc(-c3ccccc3)cc21 | 18% | -28% | -11 | -9% | ? | 5%[0.501 µM]
COc1ccc(C2/C=C\[C@H](O[Si](C)(C)C(C)(C)C)[C@H](C(C)C)CC(=O)N2Cc2ccccc2)cc1 (some centres undefined) | nt | nt | nt | nt | nt | -44%[59 µM]
Nc1nc(SCC(=O)O)[nH]c(=O)c1NC(=O)c1ccco1 | 10% | -12% | 11 | -5% | -2% | nt
COc1ccc(-c2coc3c(C(=O)NC4CCCCC4)cccc23)c(C)c1 | nt | nt | 10 | -1% | nt | nt
Cc1ccc2nc(N(CCN(C)C)C(=O)c3cc(Cl)sc3Cl)sc2c1 | 11% | -20% | 20 | -3% | -37% | ?
COc1ccc(N2CCN(C(CNC(=O)CC(C)C)c3ccc4c(c3)OCO4)CC2)cc1 (centres undefined) | 3%[57 µM] | ? | nt | nt | -24% | 11µM*
COc1ccc(C(CCN2CCOCC2)c2c(OC)cc(OC)c3ccc(=O)oc23)cc1 (centres undefined) | 11% | -15% | 1 | -2% | nt | nt
S=C(Nc1ccc(Oc2ccccc2)cc1)N(CCCN1CCOCC1)Cc1ccccn1 | -13% | -16% | 10 | ? | ? | 32µM*

Assay outcomes (PubChem)
